“And” between values parts separate entries of the source, which are not always exact repeats. Equal values may be shown once. More than one record can exist for a structure, and the calls need not agree. The source made the active and inactive calls. How the source made its calls: active means hit-call score of the fitted dose curve at least 0.9, where 1 is the maximum; inactive means score below 0.9.
assay: ATG_FoxO_CIS: Attagene CIS-FACTORIAL HepG2 Assay for human Forkhead box O (FoxO) (AID 2282943); settings: HepG2 Attagene cis-reporter, FoxO element, mRNA; actives raise or lower the signal
In short: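 24 h chemical exposure, HepG2 with transient cis-MRTU transfection. RNA extraction, oligo(dT) RT, reporter-specific PCR, primer-extension labelling, HpaI digestion, CE fragment analysis; bidirectional fit, DMSO baseline.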

| Compound | outcome | AC50 |
| --- | --- | --- |
| CC1(C)C(C=C(Cl)Cl)C1C(=O)OCc1cccc(Oc2ccccc2)c1 (configuration not stated) | inactive | – |
| CCCOC(=O)c1ccc(C(=O)OCCC)nc1 | inactive | – |
| O=C(Nc1ccc([N+](=O)[O-])cc1Cl)c1cc(Cl)ccc1O | inactive | – |
| COc1nc(C)nc(NC(=O)NS(=O)(=O)c2ccccc2OCCCl)n1 | inactive | – |
| N#CSCSc1nc2ccccc2s1 | inactive | – |
| CCC(O)=C1C(=O)CC(C(=O)O)CC1=O (configuration not stated) | inactive | – |
| CSC(=O)c1cccc2nnsc12 | inactive | – |
| C[C@]12C[C@H](O)[C@H]3[C@@H](CCC4=CC(=O)CC[C@@]43C)[C@@H]1CC[C@@H]2C(=O)CO | inactive | – |
| O=C(O)C1(C(=O)Nc2ccc(Cl)cc2Cl)CC1 | inactive | – |
| COC(=O)c1ccc(I)cc1S(=O)(=O)NC(=O)Nc1nc(C)nc(OC)n1 | inactive | – |
| CC(=O)S[C@@H]1CC2=CC(=O)CC[C@]2(C)[C@H]2CC[C@@]3(C)[C@@H](CC[C@@]34CCC(=O)O4)[C@H]12 | inactive | – |
| CCNc1nc(N)nc(Cl)n1 | inactive | – |
| CC(C)CCCCCCc1ccc(O)cc1 | inactive | 20.3 µM (active) and 17.9 µM (active) |
| CCCCOC(=O)[C@@H](C)Oc1ccc(Oc2ccc(C(F)(F)F)cn2)cc1 | inactive | – |
| C#C[C@]1(O)CC[C@H]2[C@@H]3CCC4=CC(=O)CC[C@@H]4[C@H]3CC[C@@]21CC | inactive | – |
| CCCCC(CC)COC(=O)c1ccccc1C(=O)O (configuration not stated) | inactive | – |
| CCOC(=O)[C@H](C)Oc1ccc(Oc2nc3ccc(Cl)cc3o2)cc1 | inactive | – |
| CC(=O)[C@H]1CC[C@H]2[C@@H]3CCC4=CC(=O)CC[C@]4(C)[C@H]3CC[C@]12C | inactive | 154 µM (active) |
| CCCCOC(=O)C(C)Oc1ccc(Oc2ccc(C(F)(F)F)cn2)cc1 (configuration not stated) | inactive | – |
| CCCCC(CC)CN1C(=O)C2C3C=CC(C3)C2C1=O (configuration not stated) | inactive | – |
| CCOC(=O)C(C)Oc1ccc(Oc2nc3ccc(Cl)cc3o2)cc1 (configuration not stated) | inactive | – |
| CCN(CC)C(=O)c1cccc(C)c1 | inactive | – |
| COC(=O)c1cccc(C)c1S(=O)(=O)NC(=O)Nc1nc(OCC(F)(F)F)nc(N(C)C)n1 | inactive | – |
| OB(O)O | inactive | – |
| CCCCOCCOCCOCc1cc2c(cc1CCC)OCO2 | inactive | – |
| CCCN(CCC)C(=O)SCC | inactive | – |
| CCCOC(=O)NCCCN(C)C | inactive | – |
| c1ccc(Nc2ccccc2)cc1 | inactive | – |
| CCOC(=O)COc1cc(-n2ncc(C(F)(F)F)c(C)c2=O)c(F)cc1Cl | inactive | – |
| CCCCCOC(=O)COc1cc(N2C(=O)C3=C(CCCC3)C2=O)c(F)cc1Cl | inactive | – |

From PubChem BioAssay (EPA / NIEHS)
